Assay outcomes from PubChem.
TDP1 cell CPT: growth inhibition of DT40 Tdp1-/-;hTDP1 cells with camptothecin (screen for TDP1 inhibitors); chicken DT40 Tdp1-/-;hTDP1 cells + 20 nM CPT, ATP luminescence, 48 h; Potency, µM (doses to about 46.2 µM), for inactives: at the highest dose activity change, negative = growth inhibition, hits mostly inhibitors; 420,000 compounds, 12% hits; AID 686979; note: potency is the fitted concentration of half-maximal effect; nearly all actives have a fitted effect of over 55% in size
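Chicken DT40 Tdp1-/- cells complemented with human TDP1, 400 cells/well, exposed to compounds plus 20 nM camptothecin for at least 48 h at 37 C; viability read as ATP content by CellTiter-Glo luminescence.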
HT1080 IDH1KD tx: toxicity to HT-1080 IDH1 knockdown cells (counter line). Potency, µM (top dose mostly 46.1 µM), for inactives: top-dose activity, negative = toxicity, actives largely listed as cytotoxic. HT-1080 IDH1 knockdown viability, ATP luminescence, 48 h. 360,000 compounds, 2% hits;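 note: potency is the fitted concentration of half-maximal effect; 0% = DMSO wells and -100% = cell-free medium wells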
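HT-1080-IDH1KD cells (IDH1 knocked down), 750/well in RPMI with 5% FBS, treated with compound 48 h at 37 degrees C. Viability by CellTiter-Glo luminescence, normalised to DMSO and no-cell wells; concentration-response curves classed.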
HT1080-NT tox: kills 2HG-producing HT-1080-NT fibrosarcoma cells; HT-1080-NT fibrosarcoma viability, CellTiter-Glo ATP luminescence, 48 h; Potency, µM (titrated, usually from 46.1 µM), without a hit: at the top dose activity, negative = less viability, hits mostly cytotoxic; 360,000 compounds, 1.6% hits; AID 686970;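 note: NT is the 2HG producing partner of a matched IDH1 knockdown line; potency is the fitted concentration of half-maximal effect; 0% = DMSO-treated cells and -100% = media-only wells without cells; nearly all actives have a fitted effect of over 55% in size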
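A 48-hour cytotoxicity screen used HT-1080-NT cells plated 2 hours before compound delivery. ATP-based CellTiter-Glo luminescence measured viability, normalized to DMSO and no-cell controls.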
uPA surface inh: inhibitors of cell surface uPA generation; AID 540303; 330,000 compounds, 0.31% hits; cell surface uPA generation assay, qHTS; Potency, µM (doses to about 38.3 µM), inactives show at the top dose activity change, negative = inhibition, most hits filed as inhibitors; active = well fitted inhibition curve with a large enough effect; inconclusive = small, poorly fitted or top-dose-only effect; inactive = no such curve, though single readings can be large or run the other way; tested in mouse RAW 264.7 cells; note: potency is the fitted concentration of half-maximal effect; nearly all actives have a fitted effect of over 55% in size
TDP1 cell noCPT: qHTS for Inhibitors of human tyrosyl-DNA phosphodiesterase 1 (TDP1): qHTS in cells in absence of CPT; DT40 Tdp1-/- hTDP1 cells, no CPT, ATP luminescence, 48 h; Potency, µM (top dose mostly 46.2 µM), for inactives: at the highest dose activity change, negative = growth inhibition, actives largely listed as inhibitors; 420,000 compounds, 15% hits; note: potency is the fitted concentration of half-maximal effect; nearly all actives have a fitted effect of over 55% in size
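Cells were dispensed at 400 per well, compounds added by pin tool, plates incubated ≥48 hr at 37 °C, then CellTiter-Glo added for 30 min at room temperature before luminescence reading. Line: DT40 Tdp1-/- complemented with hTDP1; camptothecin omitted.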
IL-1B inflam inh: inhibitors of inflammasome signaling (IL-1 beta secretion) | THP-1 LPS/ATP IL-1B secretion, AlphaLISA, 16 h; active compounds read low | activity change, % at 57.5 µM | 360,000 compounds, 4.7% hits; in the data active = activity change below about -50%; inconclusive = mostly about -30% to -49%
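THP-1 cells pretreated 1 hr with compounds (up to 57.5 uM final), then stimulated with LPS (250 ng/mL final) plus ATP (1.25 mM final); secreted IL-1B measured by AlphaLISA after 16 hr, decreased signal indicating inhibition.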
Numbers without * were called inactive; ? = inconclusive; / = no result given; [ ] = remark or other dose. An excerpt weighted towards active compounds, which were near 19% of everything screened. Unless noted, calls come from the whole dose curve; as a rule, active = well fitted curve in the direction sought with a large enough effect; inconclusive = small, poorly fitted or top-dose-only effect, or another doubt; inactive = no such curve, though single readings can be large; an effect the other way counts as inactive or inconclusive. Unless noted, % is set by controls: 0 for no effect and ±100 for the full control effect.

SMILES	TDP1 cell CPT	HT1080 IDH1KD tx	HT1080-NT tox	uPA surface inh	TDP1 cell noCPT	IL-1B inflam inh
C=C1C[C@]23CC[C@H]4C(CO)(CO)C[C@@H](O)C[C@@]4(C)[C@@H]2CC[C@H]1C3	?	/	/	/	-29%[9.04 µM]	/
COC(=O)c1cc2occc2n1CC(=O)Nc1ccc(C(C)C)cc1	?	/	/	/	-28%	/
O=C(CCc1c[nH]c2ccccc12)N[C@@H](Cc1c[nH]c2ccc(O)cc12)C(=O)O	-5%	9%	20%	2%	1%	-1
O=C(Nc1ccccc1SC(=O)c1ccccc1)c1ccccc1	3.3µM*	-12%	3%	/	4.6µM*	20
CCCS(=O)(=O)Nc1cc2c(cc1NCc1ccccc1)n(C)c(=O)n2C	9.2µM*	/	/	/	?	/
CCOc1ccc(CCNC(=O)C2CCN(Cc3nc(-c4ccccc4C)oc3C)CC2)cc1OCC	-29%	/	/	/	-13%	/
CC(=O)c1cccc(NC(=O)Cn2nc(C)n3cccc3c2=O)c1	-11%	/	/	/	16µM*	/
Cc1ccc(-n2nnnc2-c2cccc(C)c2)cc1	-1%	-20%	-21%	0%	-9%	0
CN(c1ccccc1)S(=O)(=O)c1cccc(C(=O)NCCc2c[nH]c3ccccc23)c1	15µM*	-23%	-21%	-1%	?	3
Cc1ccccc1OCCC(=O)Nc1ccc(S(=O)(=O)N2CCCC2)cc1	21µM*	-21%	-15%	/	15µM*	23
Cn1nc(C(F)(F)F)c(C(=O)Nc2cccc(Cl)c2)c1Cl	-30%	-5%	-4%	-3%	?	12
COc1ccc(CCN(C)C(=O)CSc2ncnc3sccc23)cc1OC	?	10%	-17%	-8%	?	19
COCCNC(=S)N/N=C(\C)c1ccc(Cl)c(Cl)c1Cl	4.1µM*	-9%	0%	-3%	4.6µM*	19
COc1ccccc1-c1csc(C(NC(C)=O)c2cccc(F)c2)n1 (configuration not stated)	-26%	-3%	1%	/	?	-21
COc1ccccc1CNC(=O)c1ccc2nc(-c3ccccc3)c(-c3ccccc3)nc2c1	?	/	/	/	18µM*	/
CCC(=O)Oc1ccc(C/C(=N\O)c2ccc(O)cc2O)o1	?	?	?	-18%	18µM*	-2
Fc1ccc(-n2c(-c3cccs3)nc3nc4ccccc4nc32)cc1	-13%	-1%	5%	-4%	?	40
Cc1cccc(NC(c2cccc(Cl)c2)c2ccc3cccnc3c2O)n1 (configuration not stated)	5.2µM*	/	/	/	5.2µM*	/
FC(F)(F)c1cccc(-n2cc(-c3ccccc3)c3c(N4CCCCC4)ncnc32)c1	?	/	/	/	23µM*	/
CC(=O)OC[C@H]1O[C@@H](n2ccc(=O)[nH]c2=S)C(OC(C)=O)C1OC(C)=O (some centres not stated)	2%	-3%	6%	/	-3%	9
CN(C)CCCN(C(=O)c1ccc2c(c1)CCCC2)c1nc2cc3c(cc2s1)OCO3	?	?	18µM*	-6%	?	-86*
O=C(Cc1ccc(OCCC2CCCCC2)cc1)NO	7.1µM*	/	/	/	10µM*	/
Cc1nc(CSc2nc3[nH]ncc3c(=O)n2-c2ccccc2)cs1	-13%	-17%	-6%	-4%	-3%	9
Cc1c(OCC(=O)NCCN2CCOCC2)ccc2c1oc(=O)c1ccccc12	?	9%	11%	-1%	?	-9
CN(C)C1CCCCC=CC(=O)NC1 (configuration not stated)	-2%	-1%	0%	/	21%	0
SMILES	TDP1 cell CPT	HT1080 IDH1KD tx	HT1080-NT tox	uPA surface inh	TDP1 cell noCPT	IL-1B inflam inh
CCn1c(SCc2ccccc2)nc2cc(S(N)(=O)=O)ccc21	-24%	0%	-17%	0%	?	21
CN(Cc1cn(Cc2ccc(F)cc2)nn1)C1CN(Cc2cn(Cc3ccc(F)cc3)nn2)S(=O)(=O)C1 (configuration not stated)	-26%	-4%	6%	/	-22%	3
COc1ccc(C(CC(=O)Nc2cccc(C)c2C)N2Cc3ccccc3C2=O)cc1 (configuration not stated)	13µM*	/	/	/	16µM*	/
CN(NC(=O)/C=C/C(=O)O)c1ncc(C(F)(F)F)cc1Cl	-13%	16%	13%	1%	-8%	2
Cc1ccc2nc(C3CCCCC3)c(Cc3cccc(Cl)c3)n2c1	?	?	?	/	?	-7
C[C@H](CO)N1C[C@H](C)[C@@H](CN(C)S(C)(=O)=O)OCc2cnnn2CCCC1=O	0%	6%	11%	/	-1%	10
Cc1ccc(S(=O)(=O)Nc2cccc(C(=O)N3CCCC3)c2)cc1F	?	-2%	-11%	-8%	-3%	14
CCOC(=O)C1=C(C)N(c2ccc(OC)cc2)C(=O)/C1=C\c1cccs1	?	-2%	-6%	-1%	?	-60*
CCN(Cc1ccccc1)C(=O)c1cccc(S(=O)(=O)N2CCN(Cc3ccccc3)CC2)c1	16µM*	-19%	-1%	-20%	26µM*	-9
COc1cc(C=C(c2nc3ccccc3s2)c2nc3ccccc3s2)cc(OC)c1O	23µM*	-23%	-26%	-2%	?	-82*
COc1cc2c(c(OC)c1OC)-c1c(cc3c(c1OC)OCO3)C[C@@H](C)[C@](C)(O)C2	9%	/	/	/	?	/
CC(=O)c1cccc(NC(=O)NNC(=O)c2ccc(-c3ccccc3)cc2)c1	0%	-3%	-1%	11%	-6%	0
CCOC(=O)C1CCCN(c2nc3ccccc3nc2C(C#N)C(=O)OCC)C1 (configuration not stated)	?	-28%	?	-11%	23µM*	-29
C[C@@H]1CN(Cc2ccc3c(c2)CN(Cc2cn[nH]c2-c2ccccc2)CCO3)C[C@H](C)O1	4%[9.04 µM]	/	/	/	-21%	/
CCOc1ccc(CCN2C(=S)N([C@@H](Cc3ccc(O)cc3)CN3CCCC3CN3C(=S)NC[C@@H]3Cc3ccc(O)cc3)C[C@@H]2CC(C)C)cc1 (some centres not stated)	?	-29%	-19%	?	?	-69*
CCOc1cc(NC(=S)NC)c(OCC)cc1NC(=O)c1ccco1	-6%	4%	10%	5%	-7%	-6
